IL-1B inflam inh: qHTS for Inhibitors of Inflammasome Signaling: IL-1-beta AlphaLISA Primary Screen | activity change, % at 57.5 µM | THP-1 LPS/ATP IL-1B secretion, AlphaLISA, 16 h; stronger effect = lower value | 360,000 compounds, 4.7% hits; in the data active = activity change below about -50%; inconclusive = mostly about -30% to -49%
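Secreted IL-1B measured by AlphaLISA bead assay after 16 h compound exposure of THP-1 cells; compounds (final up to 57.5 uM) added 1 h before LPS (250 ng/mL) and ATP (1.25 mM) stimulation; lower signal means less secretion.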
VP16 counter: VP16 counterscreen qHTS for inhibitors of ROR gamma transcriptional activity; Drosophila S2 Gal4-VP16 UAS-luciferase, luminescence, 20 h; Potency, µM (titrated, usually from 53.6 µM), inactives show top-dose activity, negative = inhibition, hits mostly inhibitors; 310,000 compounds, 3.5% hits; AID 2546, 2010;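 also: Gal4-VP16 expression switched on by copper sulfate through the metallothionein promoter; potency is read from the fitted curve at half-maximal effect; nearly all actives have a fitted effect of over 50% in size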
DT40 TDP1 no CPT: qHTS for Inhibitors of human tyrosyl-DNA phosphodiesterase 1 (TDP1): qHTS in cells in absence of CPT | 420,000 compounds, 15% hits | DT40 Tdp1-/- hTDP1 cells, no CPT, ATP luminescence, 48 h | Potency, µM (top dose mostly 46.2 µM), for inactives: top-dose activity change, negative = growth inhibition, hits mostly inhibitors; also: potency is read from the fitted curve at half-maximal effect; nearly all actives have a fitted effect of over 55% in size
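Compound effects on proliferation are scored in DT40 Tdp1-/-;hTDP1 cells in the absence of CPT. ATP levels (CellTiter-Glo luminescence) are recorded after a ≥48 hr, 37 °C incubation.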
TDP1 cell CPT: qHTS for Inhibitors of human tyrosyl-DNA phosphodiesterase 1 (TDP1): qHTS in cells in presence of CPT. 420,000 compounds, 12% hits. chicken DT40 Tdp1-/-;hTDP1 cells + 20 nM CPT, ATP luminescence, 48 h. Potency, µM (top dose mostly 46.2 µM), for the others: at the top dose activity change, negative = growth inhibition, most hits filed as inhibitors. AID 686979, 2013; also: potency is read from the fitted curve at half-maximal effect; nearly all actives have a fitted effect of over 55% in size
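Chicken DT40 Tdp1-/- cells complemented with human TDP1, 400 cells/well, exposed to compounds plus 20 nM camptothecin for at least 48 h at 37 C; viability read as ATP content by CellTiter-Glo luminescence.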
RORgamma inh: qHTS for inhibitors of ROR gamma transcriptional activity. Nuclear receptor ROR-gamma (Mus musculus), P51450. Drosophila S2 Gal4-RORgamma UAS-luciferase reporter, 20 h. Potency, µM (doses to about 53.6 µM), for inactives: top-dose activity change, negative = inhibition, usual class: inhibitors. 310,000 compounds, 5.4% hits. AID 2551, 2010; also: potency is read from the fitted curve at half-maximal effect; nearly all actives have a fitted effect of over 60% in size
Target sequence (P51450 whole entry, looked up, the tested form may be a part): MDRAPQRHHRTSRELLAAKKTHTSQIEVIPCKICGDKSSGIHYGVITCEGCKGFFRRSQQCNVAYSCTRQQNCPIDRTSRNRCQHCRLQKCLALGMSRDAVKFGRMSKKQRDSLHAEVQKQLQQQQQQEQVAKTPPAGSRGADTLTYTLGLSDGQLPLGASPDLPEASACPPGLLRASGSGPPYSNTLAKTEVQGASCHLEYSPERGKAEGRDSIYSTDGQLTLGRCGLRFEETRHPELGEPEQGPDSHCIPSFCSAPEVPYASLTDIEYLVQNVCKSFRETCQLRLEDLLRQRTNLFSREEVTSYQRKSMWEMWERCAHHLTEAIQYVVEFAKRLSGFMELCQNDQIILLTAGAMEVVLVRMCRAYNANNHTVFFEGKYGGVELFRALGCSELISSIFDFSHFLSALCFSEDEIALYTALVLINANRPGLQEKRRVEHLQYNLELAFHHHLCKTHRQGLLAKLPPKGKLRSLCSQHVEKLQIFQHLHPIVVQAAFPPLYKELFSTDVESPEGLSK
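Schneider cells (Drosophila), stable Gal4 DBD–ROR gamma + UAS-luc; 1 hr cmpd preincubation; Cu2+ induction 700 uM final; 20 hr ambient; luminescence.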
LDHA inh: qHTS assay for inhibitors of human lactate dehydrogenase | L-lactate dehydrogenase A chain (Homo sapiens), P00338 | purified LDHA, NADH/diaphorase-resazurin fluorescence; stronger effect = lower value | activity change, % (values are at about 110 or 230 µM) | 480,000 compounds, 0.15% hits | AID 1347041, 2019; in the data active = activity change below about -30%; inconclusive = mostly about -25% to -30%;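 also: plate controls were DMSO wells for no effect and wells without enzyme for full effect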
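LDH5 2 nM; NADH 0.06 mM, pyruvate 0.2 mM; 200 mM Tris pH 7.4, EDTA, Tween-20; 5 min RT. Detection: diaphorase 0.133 mg/mL + resazurin 37 µM, fluorescence ex540/em590 at 0 and 20 min; normalized to enzyme-free and DMSO wells.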
Numbers without * were called inactive; u = inconclusive; x = not tested or not shown; [ ] = dose if it differs, or a comment. A selection: hits, their analogues and other compounds. The true share with any hit is near 18%. Unless noted, calls follow the shape of the dose curve; as a rule, active = well fitted curve in the direction sought with a large enough effect; inconclusive = small, poorly fitted or top-dose-only effect, or another doubt; inactive = no such curve, though single readings can be large; an effect the other way counts as inactive or inconclusive. Unless noted, % is scaled to controls: 0 for no effect and ±100 for the full control effect.

SMILES | IL-1B inflam inh | VP16 counter | DT40 TDP1 no CPT | TDP1 cell CPT | RORgamma inh | LDHA inh
Cc1cccc(C)c1NC(=O)C(c1ccccc1OC(F)(F)F)N1CCN(C/C=C/c2ccccc2)CC1 (stereo unspecified) | u | x | 15µM* | 16µM* | x | -2
c1ccc(N2CCN(c3nc(-c4ccccn4)nc4ccccc34)CC2)cc1 | -21 | 1.6µM* | 4.6µM* | 4.1µM* | 0.28µM* | 1
O=S(=O)(c1cccc(-c2nc3ccccc3s2)c1)N1CCCCCC1 | x | x | x | x | x | -1
CCCc1cc(C(=O)Nc2cccnc2)no1 | -3 | u | -5% | 9.2µM* | 0% | -2
CC(NC(=O)c1cc2sccc2n1Cc1ccc(F)cc1)c1ccccc1 (stereo unspecified) | x | x | u | u | x | 1
COC(=O)c1c(C)oc2ccc(N(C(=O)c3ccncc3)S(=O)(=O)c3cc(C)c(C)cc3C)cc12 | x | x | 5.2µM* | 10µM* | x | -1
Cn1c(=O)[nH]c(=O)c2c1nc(NCCN)n2CCOc1ccccc1 | 27 | -10% | 13µM* | u | 0% | -1
CCOC(=O)C(C)Oc1cc2oc(=O)cc(C)c2cc1Cl (stereo unspecified) | x | x | x | x | x | 20
COc1ccccc1Cc1c(C2CCCCC2)nc2ccc(C)cn12 | -17 | x | 23µM* | 21µM* | x | 0
O=C(NCCn1ccc2ccccc21)c1ccc(S(=O)(=O)N2CCCCC2)cc1 | 20 | -4% | 23µM* | u | u | 3
O=c1[nH]c(Cc2cccs2)nc2ccccc12 | 1 | -3% | -1% | u | 4% | -4
O=C(Nc1cc(Cl)cc(Cl)c1)c1ccc(F)c(S(=O)(=O)N2CCCC2)c1 | x | x | 21µM* | 16µM* | x | -3
O=c1c2ccccc2nc2n1CC/C2=C/N1CCN(c2cccc(C(F)(F)F)c2)CC1 | 19 | -3% | u | 18µM* | 21% | 9
C(#CCn1c2ccccc2c2ccccc21)CN1CCOCC1 | x | x | x | x | x | 5
Cc1ccc(C)c(N2CCN(c3cc(C)nc4nc(-c5ccco5)nn34)CC2)c1 | x | x | x | x | x | -1
CCOc1ccccc1-c1noc(CSc2nnc(-c3ccccc3)n2-c2cccc(C)c2)n1 | x | x | 21µM* | u | x | -2
O=C(Nc1ccc(Cl)cc1)Nc1cc([N+](=O)[O-])ccc1F | 13 | u | -26% | -3% | u | -7
CCOC(=O)C1(C)CCN1C(=O)COc1ccccc1 (stereo unspecified) | -13 | x | -3% | 2% | x | -3
COc1ccc(NS(=O)(=O)c2ccc(C)c(NC(=O)NC3CCCCC3)c2)cc1 | -74* | -21% | u | u | u | -4
COc1ccc(OC)c(N(CC(=O)NC2CCCCCC2)S(=O)(=O)c2ccc(C)cc2)c1 | -4 | -8% | 23µM* | 23µM* | 39% | 1
Cc1nc(C#N)c(NCC(c2cccs2)N2CCOCC2)o1 (stereo unspecified) | x | x | x | x | x | 0
Cc1ccc(NC2=CC(=O)CC(c3ccc(Cl)cc3)C2)cc1 (stereo unspecified) | -14 | u | 12µM* | u | u | -5
O=C(OCc1cc([N+](=O)[O-])cc2c1OCOC2)C12CC3CC(CC(Br)(C3)C1)C2 | x | x | x | x | x | 7
CCc1cccc(C)c1NC(=O)CN1CCN(Cc2ccccc2Cl)S1(=O)=O | x | x | 26µM* | u | x | 0
N#C/C(=C\C1CC=CCC1)c1nc2ccccc2[nH]1 (stereo unspecified) | -52* | u | u | -13% | u | 16
SMILES | IL-1B inflam inh | VP16 counter | DT40 TDP1 no CPT | TDP1 cell CPT | RORgamma inh | LDHA inh
O=S(=O)(c1ccc(SCc2cc3c(cc2Br)OCCO3)nc1)N1CCOCC1 | x | x | x | x | x | 1
FC(F)(F)c1cccc(N2CCN(C(c3ccc(Br)cc3)c3nnc(-c4ccccc4)o3)CC2)c1 (stereo unspecified) | x | x | x | x | x | 8
CC(C)(C)C(=O)COC(=O)c1ccccc1SCC1CCCO1 (stereo unspecified) | x | x | x | x | x | 9
COC(=O)c1sccc1S(=O)(=O)N1CCN(c2ccc(C)cc2C)CC1 | x | x | 23µM* | u | x | -2
O=C(Nc1ccc2oc(-c3ccc(F)cc3)nc2c1)c1ccccc1Cl | x | x | x | x | x | 7
CC(CC(=O)N(C)C1CCN(C)CC1)c1ccc(F)cc1 (stereo unspecified) | x | x | x | x | x | 5
CCOC(=O)c1c(NC(=O)c2ccccc2C)sc2c1CC(C)(C)OC2 | -28 | -17% | u | u | -3% | -3
COc1cc(O)c(C(CC(=O)N2CCCCC2)c2ccc(N(C)C)cc2)c(OC)c1 (stereo unspecified) | -13 | 6% | -21% | 0% | 1µM* | 0
Cc1ccc2[nH]c(C)c(CC(=O)NCc3cn4ccc(C)cc4n3)c2c1 | x | x | x | x | x | 4
COc1ccc(N(CC(=O)Nc2ccccc2C(N)=O)S(=O)(=O)c2ccc(C)c([N+](=O)[O-])c2)cc1 | u | 1%[10 µM] | 23µM* | u | -2% | -1
CC(=O)Nc1ccc(I)cc1C | x | x | x | x | x | -1
CC(C)(C)OC(=O)N(CCc1ccccc1)Cc1ccc(OCc2cccc(NC(=O)C3CCCC3)c2)cc1 | -19 | x | 6.5µM* | 5.2µM* | x | 3
COc1ccc(C2=NN(C3=NN=C(N)Cc4ncnn43)C(O)(C(F)(F)F)C2)cc1 (stereo unspecified) | -12 | 11µM* | 9% | 15% | 8.9µM* | 13
CN1c2ccsc2/C(=N/Nc2ccccc2)CS1(=O)=O | u | u | 1.3µM* | 4.1µM* | u | -4
COc1cc2c(cc1NC(=O)CN(C)Cc1cccc(OC)c1OC)oc1ccccc12 | -14 | u | 13µM* | 21µM* | u | -2

Screening results from PubChem.
